This is an account of results in PubChem BioAssay (NCI).

Among the test systems are HCT-15 colon; HT29 colon; SNB-75 CNS; SNB-19 CNS; U251 CNS; PC-3 prostate; SK-MEL-5 melanoma; UACC-62 melanoma; LOX IMVI melanoma; SK-MEL-28 melanoma.
Common to all, as to experiment: NCI-60 one-dose screen, 48 h (100 = growth as untreated, 0 = no growth, -100 = all killed)
Conditions in all cases: 10 µM unless noted

Compounds without any hit were thinned out: in the full panel of roughly 83,000, 20% have a hit.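 How to read the values: 0–100, growth inhibition (40 = 60% inhibited); 0, no net growth; -100 to 0, cell death (-40 = 40% of starting cells died; -100 = all dead).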 Unmarked numbers belong to inactive results. Active and inactive are the calls of the source. How the source made its calls: active means growth percent below 10; inactive means the rest.

Consider `C=CCSc1nnc(-c2ccc(-c3nc4ccccc4[nH]3)cc2)o1`, for which the growth was 51.3% in the assay on HCT-15 colon; 69.5% in the assay on HT29 colon; 74% with SNB-75 CNS; 79.7% with SNB-19 CNS; 84% with U251 CNS; 57.5% in the assay with PC-3 prostate. Further, the growth with SK-MEL-5 melanoma was 50.6%; in the assay on UACC-62 melanoma, 73.9%; in the assay with LOX IMVI melanoma, 73.9%; in the assay on SK-MEL-28 melanoma it was 85.6%.

Regarding `COC(=O)c1c(C(=O)OC)c2c3ccccc3c3ccccc3n2c1C(=O)C(F)(F)F`, the growth in the assay on HCT-15 colon is 101%; in the assay on HT29 colon it was 103%; with SNB-75 CNS, 87.9%; in the assay on SNB-19 CNS, 102%; with U251 CNS it was 105%; in the assay on PC-3 prostate it was 72.4%. The growth was 93.7% in the assay with SK-MEL-5 melanoma, 63% with UACC-62 melanoma, 87.7% in the assay with LOX IMVI melanoma and 103% in the assay on SK-MEL-28 melanoma.

Turning to `O=C(Nc1ccc(Br)cc1)Nc1ccc(-c2ccc3c(c2)NC(=O)/C3=C\c2ccc[nH]2)cc1`, the growth in the assay on HCT-15 colon was 42.8%; in the assay on HT29 colon, 23.1%; in the assay with SNB-75 CNS, 59.2%; in the assay on SNB-19 CNS, 75.2%; in the assay with U251 CNS it was 39.5%; in the assay on PC-3 prostate, 52.6%. Also, the growth in the assay with SK-MEL-5 melanoma is 33.1%; in the assay on UACC-62 melanoma, 24.7%; in the assay with LOX IMVI melanoma it was 25.6%; in the assay with SK-MEL-28 melanoma, 57.5%.

For the molecule `CCCCN1C(=O)/C(=C\C(=O)c2cc3ccccc3oc2=O)c2ccccc21`, the growth in the assay on HCT-15 colon was 2.32% (active); in the assay on HT29 colon, 71.2%; in the assay on SNB-75 CNS, 61.6%; with SNB-19 CNS, 91.3%; with U251 CNS, 88.2%; in the assay with PC-3 prostate, 83.3%. Also, the growth with SK-MEL-5 melanoma was 84.5%; in the assay on UACC-62 melanoma, 65.8%; in the assay on LOX IMVI melanoma, 57%; in the assay with SK-MEL-28 melanoma, 52.2%.

As for `COC(=O)c1c(C(=O)OC)c2ccc3c4ccccc4ccc3n2c1C(=O)C(C)Br` (stereo not given), the growth was 9.95% (active) with HCT-15 colon; 24% in the assay with HT29 colon; 94.3% with SNB-75 CNS; 52.1% with SNB-19 CNS; 23.9% in the assay with U251 CNS; 47.1% in the assay on PC-3 prostate. The growth was 24.4% with SK-MEL-5 melanoma, 33.5% with UACC-62 melanoma, -5.75% (active) in the assay on LOX IMVI melanoma and 65.4% in the assay with SK-MEL-28 melanoma.

As for `COc1ccc(N=Nc2c(N)nn3c(-c4ccc([N+](=O)[O-])cc4)ccnc23)cc1`, the growth in the assay with HCT-15 colon was 101%; with HT29 colon it was 96.3%; in the assay with SNB-75 CNS it was 85.4%; in the assay with SNB-19 CNS, 108%; with U251 CNS, 107%; in the assay with PC-3 prostate, 101%. Further, the growth in the assay on SK-MEL-5 melanoma was 94.2%; with UACC-62 melanoma, 94.5%; in the assay on LOX IMVI melanoma, 99.9%; in the assay on SK-MEL-28 melanoma, 101%.

Regarding `COc1ccccc1NC(=O)N/N=C/c1c[nH]c2ccccc12`, the growth in the assay on HCT-15 colon is 13.8%; in the assay with HT29 colon it was 4.72% (active); in the assay with SNB-75 CNS, 20.8%; with SNB-19 CNS, 40.6%; in the assay on U251 CNS it was 20%; in the assay on PC-3 prostate, 35.2%. Further, the growth is 4.48% (active) in the assay on SK-MEL-5 melanoma, 20.3% in the assay with UACC-62 melanoma, -51.2% (active) in the assay with LOX IMVI melanoma and 44.2% in the assay on SK-MEL-28 melanoma.

With `COc1ccc(-c2nc3ccc(-c4nnc(SCc5ccccc5)o4)cc3[nH]2)cc1`, the growth is -17.4% (active) in the assay with HCT-15 colon; 9.58% (active) with HT29 colon; -82.8% (active) with SNB-75 CNS; 2.92% (active) with SNB-19 CNS; -77.1% (active) in the assay on U251 CNS; 20.1% in the assay on PC-3 prostate. Moreover, the growth is -21.7% (active) with SK-MEL-5 melanoma, -72.3% (active) in the assay with UACC-62 melanoma, -96.6% (active) in the assay with LOX IMVI melanoma and -36.3% (active) in the assay on SK-MEL-28 melanoma.

On to `O=C(NNC(=S)NCCc1ccccc1)c1ccc(OCc2nc3ccc(Cl)cc3[nH]2)cc1`, for which the growth with HCT-15 colon is 66.9%; in the assay with HT29 colon it was 100%; in the assay on SNB-75 CNS, 128%; in the assay on SNB-19 CNS, 75.6%; with U251 CNS it was 88.2%; in the assay on PC-3 prostate it was 67.1%. The growth is 41.6% in the assay on SK-MEL-5 melanoma, 63.3% with UACC-62 melanoma, 80.4% with LOX IMVI melanoma and 101% in the assay with SK-MEL-28 melanoma.

For the molecule `COc1ccc(C2=Nc3c(N)nc(N)nc3NC(c3ccc(Oc4nc(Nc5ccc(F)cc5)nc(N(C)C)n4)c(OC)c3)C2)cc1` (stereo not given), the growth is 48.7% in the assay with HCT-15 colon; 46.4% in the assay with HT29 colon; 51% in the assay with SNB-75 CNS; 76.5% in the assay with SNB-19 CNS; 65.3% in the assay with U251 CNS; 49.1% in the assay on PC-3 prostate. The growth in the assay on SK-MEL-5 melanoma was 51.5%; with UACC-62 melanoma, 98.3%; in the assay with LOX IMVI melanoma, 63.1%; with SK-MEL-28 melanoma it was 93.2%.

With `Cn1cc(-c2cc(N)n3nc(-c4c[nH]c5ccc(F)cc45)cc3n2)c2cc(Br)cnc21`, the growth in the assay with HCT-15 colon is -11.7% (active); in the assay with HT29 colon, 25.8%; in the assay on SNB-75 CNS, 134%; in the assay on SNB-19 CNS, 98.3%; in the assay with U251 CNS, 22.4%; in the assay with PC-3 prostate, 53.8%. Moreover, the growth with SK-MEL-5 melanoma is 78.8%; with UACC-62 melanoma, 73.7%; with LOX IMVI melanoma, -56.8% (active); with SK-MEL-28 melanoma, 80%.

Take `N#Cc1cc(-c2ccc3ncnc(N4CCc5cc(F)c(Cl)cc54)c3c2)cnc1N`: the growth in the assay with HCT-15 colon was 23.3%; in the assay with HT29 colon, 34.2%; in the assay with SNB-75 CNS it was 24.9%; with SNB-19 CNS, 57.9%; in the assay on U251 CNS, 57%; in the assay with PC-3 prostate, 33.8%. The growth with SK-MEL-5 melanoma is 55.9%; in the assay on UACC-62 melanoma, 56.7%; in the assay on LOX IMVI melanoma, 28.4%; with SK-MEL-28 melanoma it was 61.2%.

With `CCC1(OC(=O)c2ccccc2SSCCOC(=O)CCCCC2SCC3NC(=O)NC32)C(=O)OCc2c1cc1n(c2=O)Cc2cc3ccccc3nc2-1` (stereo not given), the growth in the assay with HCT-15 colon is 64.7%; in the assay with HT29 colon it was 67.8%; in the assay with SNB-75 CNS it was 81.3%; with SNB-19 CNS, 36.7%; in the assay with U251 CNS, 36.2%; in the assay on PC-3 prostate, 37.4%. The growth in the assay with SK-MEL-5 melanoma was 21.1%; with UACC-62 melanoma, 17.7%; with LOX IMVI melanoma it was 33.9%; with SK-MEL-28 melanoma, 96%.
